Data taken from PubChem BioAssay (NCI).
This is part of a sample that, as a whole, favours compounds with a hit. Of some 83,000 tested, about 20% had one in any assay.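 Values shown are percent growth following 48 h exposure of cells in 96-well plates to a single concentration of compound; below 10 was considered active.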 Values without a mark were called inactive. Active and inactive are the calls of the source.

Key:
Assay in all cases: NCI-60 one-dose screen, 48 h (100 = growth as untreated, 0 = no growth, -100 = all killed)
Settings in all cases: 10 µM
NCI-H23 lung = system: NCI-H23 lung
NCI-H226 lung = system: NCI-H226 lung
NCI-H322M lung = system: NCI-H322M lung
HOP-62 NSCLC = system: HOP-62 NSCLC
NCI-H460 lung = system: NCI-H460 lung
HOP-92 NSCLC = system: HOP-92 NSCLC
NCI-H522 lung = system: NCI-H522 lung
A549/ATCC NSCLC = system: A549/ATCC NSCLC
786-0 renal = system: 786-0 renal
COLO 205 colon = system: COLO 205 colon
DU-145 prostate = system: DU-145 prostate
K-562 leukemia = system: K-562 leukemia
MALME-3M melanoma = system: MALME-3M melanoma
MDA-MB-231 breast = system: MDA-MB-231 breast
SF-268 CNS = system: SF-268 CNS
SF-295 CNS = system: SF-295 CNS
SF-539 CNS = system: SF-539 CNS
UACC-257 melanoma = system: UACC-257 melanoma
M14 melanoma = system: M14 melanoma

Row | SMILES | growth (NCI-H23 lung) | growth (NCI-H226 lung) | growth (NCI-H322M lung) | growth (HOP-62 NSCLC) | growth (NCI-H460 lung) | growth (HOP-92 NSCLC) | growth (NCI-H522 lung) | growth (A549/ATCC NSCLC) | growth (786-0 renal) | growth (COLO 205 colon) | growth (DU-145 prostate) | growth (K-562 leukemia) | growth (MALME-3M melanoma) | growth (MDA-MB-231 breast) | growth (SF-268 CNS) | growth (SF-295 CNS) | growth (SF-539 CNS) | growth (UACC-257 melanoma) | growth (M14 melanoma)
1 | CCOC(=O)C(Cc1ccccc1)N1C(=O)/C(=C/N2N=C(c3ccc(OC)cc3)CC2c2ccc3ccccc3c2)SC1=S (centres undefined) | -55.5% (active) | -41.8% (active) | 18.2% | -54.8% (active) | -3.96% (active) | -8.32% (active) | 1.04% (active) | 21.7% | 13.8% | -86% (active) | 30.7% | 11.9% | -27.2% (active) | 3.55% (active) | 30.2% | -78.2% (active) | -27.2% (active) | 1.02% (active) | 7.24% (active)
2 | COc1ccc(NC(=O)Cn2c(/C=C/c3ccc(N(C)C)cc3)nc3ccccc3c2=O)cc1 | 49.8% | -15.2% (active) | 46.4% | 39.3% | 19.5% | -2.51% (active) | 44.1% | 15.2% | 7.97% (active) | 47% | 6.75% (active) | 58.8% | 7.28% (active) | 18.8% | 73% | 49.5% | -60.2% (active) | 67.7% | 81%
3 | CN1C(=O)N(C)C2SC(N/N=C/C=C/c3ccccc3)=NC21 (centres undefined) | 84.9% | 79.3% | 93.9% | 85.9% | 94.5% | 97.9% | 56.1% | 87.5% | 73.9% | 122% | 84.2% | 25.3% | 66.8% | 82.4% | 75.2% | 72.7% | 75.7% | 83.1% | 54.7%
4 | C/C(=N\N=C\c1ccc(N(C)C)cc1)c1ccc2c(c1)Nc1ccccc1S2 | 31.4% | 16.8% | 79.5% | 62.2% | 25% | 59.5% | 48.5% | 50.5% | 67.5% | 60.4% | 62% | 28.2% | 49.9% | 52% | 62.8% | 24.6% | 52.8% | 64.9% | 67.7%
5 | CN1C(=O)N(C)C2SC(N/N=C/c3ccc(F)cc3)=NC21 (centres undefined) | 63.5% | 75.6% | 97.4% | 53.5% | 32.6% | 71.1% | 14.7% | 49.6% | 50.2% | 46.5% | 76.3% | 15% | 40.1% | 38.7% | 52.1% | 30.8% | 29.3% | 67.7% | 23.8%
6 | Clc1cccc(N/N=C/c2c[nH]c3ccccc23)n1 | 57.3% | 50.7% | 65.9% | 46.9% | 28.9% | -10.8% (active) | 16.1% | 56.4% | 13.7% | 37.2% | 48.7% | 13.8% | 50.6% | -0.126% (active) | 19.9% | 49.5% | 6.26% (active) | 68% | 43.6%
7 | O=C(Cn1nc(-c2ccccc2)ccc1=O)NNC(=S)NC1CCCCC1 | 105% | 105% | 99.6% | 104% | 136% | 116% | 104% | 114% | 105% | 135% | 117% | 90.4% | 105% | 109% | 113% | 101% | 97.3% | 111% | 122%
8 | Cc1noc2c(Cc3ccc([N+](=O)[O-])cc3)nn(CC(=O)N/N=C/c3ccc(Br)cc3)c(=O)c12 | 87.7% | 67.7% | 104% | 72.4% | 81.5% | 50.6% | 98.6% | 65.1% | 4.46% (active) | 119% | 74.9% | 88.7% | 66% | 46.4% | 72.1% | 89.5% | 26.1% | 106% | 93.4%
9 | COc1nccnc1NS(=O)(=O)c1ccc(NC2=C(Cl)C(=O)c3nc(C)ccc3C2=O)cc1 | 83.7% | 93.4% | 101% | 101% | 118% | 116% | 88% | 105% | 99.9% | 134% | 107% | 96.3% | 100% | 91.1% | 92.9% | 97.5% | 94% | 101% | 112%
10 | CCCCOc1ccc(Nc2nc3ccccc3nc2Nc2ccc(OCCCC)cc2)cc1 | 82.6% | 96.6% | 106% | 98.9% | 60.1% | 97.4% | 88.5% | 89.4% | 72.1% | 116% | 87.9% | 77.3% | 106% | 109% | 82% | 87.5% | 106% | 97.3% | 88.5%
11 | CN1CCc2c(sc3ncnc(N/N=C/c4cn(-c5ccccc5)nc4-c4ccc(Cl)cc4)c23)C1 | -20.6% (active) | 33.1% | 28.7% | 29.8% | 1.06% (active) | 45.7% | 3.5% (active) | 26.3% | 25.3% | -30.1% (active) | 31.4% | 9.51% (active) | 17.8% | 4.63% (active) | 30.7% | 21.6% | 7.13% (active) | 8.67% (active) | 16.6%
12 | N#Cc1ccc(-c2nn(-c3ccc(C(=O)O)cc3)cc2CNc2ccc(Cl)cc2)cc1 | 73.3% | 85% | 88.8% | 81.3% | 93.1% | 133% | 81.3% | 84.6% | 87.2% | 142% | 97.6% | 69.4% | 102% | 90.6% | 78.6% | 63.3% | 80.1% | 97.8% | 83.4%
13 | O=C(CNc1nc(-c2ccccc2)cs1)Nc1ccc(Br)cc1 | -90.8% (active) | -58.6% (active) | -99.5% (active) | -78.8% (active) | -61.5% (active) | -71.5% (active) | -77.8% (active) | -82.3% (active) | -73.2% (active) | -77.4% (active) | -92.3% (active) | 6.7% (active) | -82.4% (active) | -92.5% (active) | -12.5% (active) | -97.5% (active) | -98.3% (active) | -73.8% (active) | -86.5% (active)
14 | O=C(CSc1nnc(-c2c[nH]c3ccccc23)n1-c1ccccc1)Nc1ccc(C(=O)/C=C/c2ccc(Br)cc2)cc1 | 81.3% | 72.5% | 92.1% | 89.4% | 104% | 89.4% | 76.3% | 89.6% | 94.8% | 108% | 96.4% | 69.1% | 98.5% | 87.8% | 67% | 74.8% | 80.5% | 109% | 102%
15 | O=[N+]([O-])c1ccc(-c2nc(-c3ccccc3)c(-c3ccccc3)n2-c2ccc(S(=O)(=O)Nc3ncccn3)cc2)cc1 | 23.9% | 27.7% | 65.7% | 61.9% | 31.3% | 5.67% (active) | 69.4% | 60% | 35.9% | 125% | 64.4% | 47.1% | 87.2% | 43.2% | 31.7% | 9.39% (active) | 53.9% | 63.9% | 40.6%
16 | Cc1cc(=O)oc2cc(OCCCCOc3ccc(/C=C/C(=O)Nc4ccc(F)c(Cl)c4)cc3)ccc12 | 87% | 95.9% | 93.4% | 108% | 86.7% | 115% | 94.6% | 79.7% | 94.9% | 115% | 89.1% | 88% | 71% | 97.1% | 111% | 101% | 89.3% | 97.8% | 95.9%
